# This is part of a sample that, as a whole, favours compounds with a hit. Of some 83,000 tested, about 20% had one in any assay.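 A percent growth of 40 corresponds to 60% growth inhibition; 0 means no net growth; -100 means all cells died. Active threshold: below 10.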 Values without a mark were called inactive. Activity calls are given as the source filed them.
# How the values were obtained:
# Assay in all cases: NCI-60 one-dose screen, 48 h (100 = growth as untreated, 0 = no growth, -100 = all killed)
# Details in all cases: 10 µM unless noted
# SR leukemia = system: SR leukemia
# OVCAR-8 ovarian = system: OVCAR-8 ovarian
# OVCAR-5 ovarian = system: OVCAR-5 ovarian
# OVCAR-4 ovarian = system: OVCAR-4 ovarian
# SK-OV-3 ovarian = system: SK-OV-3 ovarian
# IGROV1 ovarian = system: IGROV1 ovarian
# OVCAR-3 ovarian = system: OVCAR-3 ovarian
# HS 578T breast = system: HS 578T breast
# NCI/ADR-RES ovarian = system: NCI/ADR-RES ovarian
# T-47D breast = system: T-47D breast
# BT-549 breast = system: BT-549 breast
# MDA-MB-435 melanoma = system: MDA-MB-435 melanoma
# SW-620 colon = system: SW-620 colon
# MCF7 breast = system: MCF7 breast
# HCT-116 colon = system: HCT-116 colon
# HCC-2998 colon = system: HCC-2998 colon
# KM12 colon = system: KM12 colon
# RPMI-8226 leukemia = system: RPMI-8226 leukemia
Compound,growth (SR leukemia),growth (OVCAR-8 ovarian) [%],growth (OVCAR-5 ovarian),growth (OVCAR-4 ovarian),growth (SK-OV-3 ovarian),growth (IGROV1 ovarian),growth (OVCAR-3 ovarian),growth (HS 578T breast),growth (NCI/ADR-RES ovarian),growth (T-47D breast),growth (BT-549 breast),growth (MDA-MB-435 melanoma),growth (SW-620 colon),growth (MCF7 breast),growth (HCT-116 colon),growth (HCC-2998 colon),growth (KM12 colon),growth (RPMI-8226 leukemia)
CCCCOC(=O)c1ccc(NC(=O)C(C)N2CCOCC2)cc1 (configuration not stated),98.1%,95.6,112%,124%,109%,103%,102%,99%,101%,107%,86.6%,113%,101%,106%,77.6%,102%,109%,
CCOC(=O)C(O)C(O)(c1ccccc1)c1ccccc1 (configuration not stated),95%,108,90.4%,111%,97%,100%,108%,108%,102%,93.6%,103%,111%,109%,93.5%,105%,99.9%,101%,
CC[C@]1(O)C[C@H]2CN(CCc3c([nH]c4ccccc34)[C@@](C(=O)OC)(c3cc4c(cc3OC)N(C=O)[C@H]3[C@@](O)(C(=O)OC)[C@H](OC(C)=O)[C@]5(CC)C=CCN6CC[C@]43[C@@H]65)C2)C1,9.82% (active),,-47.6% (active),49.2%,-7.88% (active),4.04% (active),-41.4% (active),,-62.6% (active),54.8%,-24.2% (active),-43.7% (active),15.5%,2.44% (active),-36.7% (active),,5.78% (active),-5.85% (active)
CCCCC1COc2cccc3c(SCC(=O)N(C)c4cccc(Cl)c4)cc[n+]1c23 (configuration not stated),100%,118,109%,129%,108%,112%,121%,109%,111%,107%,107%,120%,110%,94.3%,104%,104%,103%,
O=C1/C(=C/c2ccc([N+](=O)[O-])cc2)COc2ccc(O)c(O)c21,-1.74% (active),14.2,-68.6% (active),6.56% (active),89.2%,-40% (active),-88.2% (active),4.58% (active),11.1%,-5.74% (active),24.3%,0.103% (active),-40.6% (active),8.42% (active),-34.3% (active),-77.8% (active),-55.3% (active),
Clc1ccc(/C=C/c2nc(Nc3ccc(Cl)cc3)c3ccccc3n2)cc1,104%,102,106%,112%,96.6%,78.2%,106%,103%,103%,91.2%,107%,109%,103%,80.9%,99.1%,106%,109%,
O=C(O)CC1Sc2ccccc2NC1=O (configuration not stated),61.1%,,83.9%,128%,106%,93.6%,110%,133%,88.2%,111%,118%,104%,103%,255%,100%,106%,104%,96%
CC(/C=N/NC(=O)c1cc(-c2ccco2)[nH]n1)=C\c1ccccc1,88.7%,,96.9%,99.6%,97.4%,107%,107%,30.3%,97.8%,96.6%,101%,89.9%,101%,99.8%,99.3%,106%,93.9%,84.7%
COc1cc(/C=C/C(=O)c2cccc(-n3cc(-c4ccccc4)[nH]c3=O)c2)cc(OC)c1OC,-15.9% (active),,,-7.54% (active),4.74% (active),-23.8% (active),6.35% (active),,,-6.56% (active),-13.1% (active),-3.32% (active),-29% (active),-93.8% (active),-90.3% (active),-81.4% (active),-53.6% (active),-39.4% (active)
COc1cc(C2C=C(c3cccc(NC(C)=O)c3)Nc3ncnn32)cc(OC)c1OC (configuration not stated),-5.94% (active),,34.8%,59.8%,35.5%,30.4%,-40.5% (active),19%,76.1%,64.7%,-0.0208% (active),-47.7% (active),,18.3%,20.3%,24%,15.2%,19%
CC(=O)Nc1ccc2c(c1)Cc1c(F)cccc1-2,98.2%,,106%,106%,115%,98.8%,105%,115%,107%,76.6%,109%,107%,,35.9%,108%,94.2%,91.5%,94.1%
O=C1CSC(c2ccc(O)cc2)N1c1nnc(Cn2cnnc2)o1 (configuration not stated),3.17% (active),,96.1%,88.6%,112%,104%,15.2%,64.7%,92.2%,92.3%,55.8%,-1.5% (active),67.4%,84%,93%,112%,49.9%,62%
CCCCOc1nc2ccc(Cl)cc2cc1/C=C/C(=O)/C=C1/CC(c2cc3cc(Cl)ccc3nc2OCCCC)Nc2ccccc2N1 (configuration not stated),91.2%,101,93.8%,101%,86.1%,67.2%,102%,91.1%,98.3%,83.5%,96.6%,104%,98.7%,74.2%,97.6%,91.5%,101%,
COc1cc(/C=C2\C=C(c3ccccc3)N(CCc3ccccc3)C2=O)cc(OC)c1OC,85.5%,38.5,105%,33.4%,62.9%,83.1%,87.7%,23.2%,66.8%,56.9%,91.3%,89.5%,85.2%,70.9%,52.2%,102%,80.6%,
COc1ccc(-c2cc(-c3cc(OC)ccc3O)[nH]c(=O)c2C#N)cc1,10.1%,,119%,80.5%,63.5%,71.6%,27.5%,36.6%,52.7%,45.6%,22.1%,-0.171% (active),34.4%,46.4%,33.6%,72.9%,41.8%,56.4%
NS(=O)(=O)c1cn(-c2ncnc3nc[nH]c23)ccc1=O,132%,107,93.1%,95.1%,82.2%,97.2%,103%,102%,105%,76.7%,109%,103%,95.1%,104%,94.5%,107%,92.9%,
COc1ccc(/C=C2\COc3ccc(O)cc3C2=O)cc1OC,1.44% (active),46.4,86.8%,92.8%,93.1%,89.5%,28.4%,80.4%,98.4%,73%,75.7%,24.4%,10.6%,27.3%,11.7%,121%,20.2%,
